Where a structure was tested more than once in an assay, its records may differ in their call. Activity calls are given as the source filed them. Rule for the calls: active = hit-call score of the fitted dose curve at least 0.9, where 1 is the maximum; inactive = score below 0.9.
Read-out: Plasminogen activator inhibitor-1 (PAI1), SERPINE1 (gene 5054)
Experiment: BSK_MyoF_PAI1: BioMAP Diversity Plus: MyoF Assay for Plasminogen activator inhibitor-1 (PAI1) Biomarker Activity (AID 2284256)
Conditions: primary human lung fibroblasts
Procedure: BSK_MyoF is a cell-based, multiplexed-readout assay that uses lung fibroblasts, […], with measurements taken at 24 hours after chemical dosing in a microplate: 96-well plate.BSK_MyoF_PAI1 is an assay component measured in the BSK_MyoF assay. It measures PAI-1 antibody related to regulation of gene expression using ELISA technology.Data from the assay component BSK_MyoF_PAI1 was analyzed at the endpoint, BSK_MyoF_PAI1, in the positive analysis fitting direction relative to DMSO as the negative control and baseline of activity. Using a type of binding reporter, gain or loss-of-signal activity can be used to understand protein changes. To generalize the intended target to other relatable targets, this assay endpoint is annotated to the 'cytokine' intended target family, where the subfamily is 'plasmogen activator inhibitor'.
The levels of cell surface (or secreted, indicated by the prefix "s") biomarker endpoints were measured by ELISA. Overt cytotoxicity to cells in confluent adherent cultures (all systems other than the BT system) was assessed by measuring total protein levels using sulforhodamine B (SRB) staining in parallel cultures at the time of biomarker measurements, indicated as SRB endpoints. For proliferation assays for adherent cell types, individual cell types are cultured at sub-confluence and relative cell numbers quantified by SRB staining at time points optimized for each system (48 h: 3C and CASM3C systems; 72 h: BT and HDF3CGF systems; 96 h: SAg system). SRB was performed by staining cells with 0.1% SRB after fixation with 10% TCA and reading wells at 560 nm.Viability and proliferation of PBMC (T cells) was quantified by Alamar Blue reduction for the SAg and BT systems. For PBMC viability (referred to as PBMC Cytotoxicity within the assay endpoint names), cells were plated (75,000/well in a 96-well plate) and then chemical samples added for 1 h before addition of activators, SEB and TSST-1 (20 ng/mL final concentration each). Cells were incubated for 90 h. Then, Alamar Blue (20 uL/well) (Invitrogen, Cat DAL1100) was added for 6 h, and the plates were read with a fluorescence microplate reader at 546/580 nm (excitation/emission). For PBMC proliferation, cells were plated and activated as above but incubated for only 16 h prior to addition of Alamar Blue. Plates were read after 6 h.

| SMILES | outcome | AC50 |
| --- | --- | --- |
| COC(OC)(C(=O)c1ccccc1)c1ccccc1 | inactive | – |
| CCC1(C)C(=O)N(Cl)C(=O)N1Cl (stereo not given) | inactive | – |
| CCCCCCCO | inactive | – |
| Fc1ccc(Br)cc1 | inactive | – |
| CC(Cl)COP(=O)(OCC(C)Cl)OCC(C)Cl (stereo not given) | inactive | – |
| O=C(O)C(F)(F)C(F)(F)C(F)(F)C(F)(F)C(=O)O | inactive | – |
| COc1ccc(C(=O)/C(Br)=C\C(=O)O)cc1 | inactive | – |
| C[N+](C)(C)CCCNS(=O)(=O)C(F)(F)C(F)(F)C(F)(F)C(F)(F)C(F)(F)C(F)(F)C(F)(F)C(F)(F)F | inactive | 21.9 µM (active) |
| CCOC(=O)C1=NN(c2ccc(Cl)cc2Cl)C(C)(C(=O)OCC)C1 (stereo not given) | inactive | – |
| CCc1cccc(C)c1N(C(=O)CS(=O)(=O)O)C(C)COC (stereo not given) | inactive | – |
| CC/C=C\CCOC(=O)c1ccccc1O | – | 31.3 µM (active) |
| CCCCC1C(=O)N(c2ccccc2)N(c2ccccc2)C1=O | inactive | – |
| C=CCCCCCCCCC=O | inactive | – |
| CC(C)[N+](C)(CCOC(=O)C1c2ccccc2Oc2ccccc21)C(C)C | – | 0.0398 µM (active) |
| c1ccc2sc(SSN3CCOCC3)nc2c1 | – | 29.8 µM (active) |
| O=C(Oc1ccccc1)c1ccccc1C(=O)Oc1ccccc1 | inactive | – |
| Nc1cccc(N)n1 | inactive | – |
| CC(C)CCCCCOC(=O)CS | inactive | – |
| O=C(Cl)c1c(Cl)c(Cl)c(C(=O)Cl)c(Cl)c1Cl | inactive | – |
| CCN1CN(CC)CN(CC)C1 | inactive | – |

| SMILES | outcome | AC50 |
| --- | --- | --- |
| CC/C=C\C/C=C\C/C=C\CCCCCCCC(=O)OC | – | 13.7 µM (active) |
| Oc1c(Cl)cc(Cl)c(Cl)c1Cl | – | 28.3 µM (active) |
| C=CC(=O)NC(C)(C)C | inactive | – |
| c1ccc2c(c1)[nH]c1ccccc12 | inactive | – |
| CC(C)c1cccc(C(C)C)c1N | inactive | – |
| CCOC(=O)/C=C\C(=O)OCC | inactive | – |
| O=C1CCCCCCCCCCC1 | inactive | – |
| O=C1CCCCCCCCCCCN1 | inactive | – |
| C=CC(=O)OCC(C)OCC(C)OCC(C)OC(=O)C=C (stereo not given) | – | 30.9 µM (active) |
| Oc1ccc(/C=C/c2cc(O)cc(O)c2)cc1 | inactive | – |
| C=CC(=O)NCOCCCC | inactive | – |
| CCOC(=O)C1=NOC(c2ccccc2)(c2ccccc2)C1 | inactive | – |
| CCCCCCOC(=O)CCCCC(=O)OCCCCCC | inactive | – |
| CCCCCCCCCCCC(C)=O | inactive | – |
| CCCCCC1=CCCC1=O | inactive | – |
| C=CC(=O)OCCCCCCCC(C)C | inactive | – |
| CCCCCCC=O | inactive | – |
| CC1(C)CC(O)CC(C)(C)N1[O] | inactive | – |
| C=C(C)C(=O)OCCCCCCCCCCCC | inactive | – |

Reference: PubChem BioAssay (EPA / NIEHS)
